One test concerns JEG-3. Kind of test: Primary qHTS to identify gynecologic anti-cancer compounds using libraries of approved drugs and bioactive compounds (AID 1345084). Note: nearly all actives have a fitted effect of over 55% in size. The settings on record: Gynecologic cancer cell panel viability, ATPlite luminescence, 48 h; series mostly up to 57.5 µM. An outline of the steps:
(§1)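 Cells, 1,000 per well, plated 16 h, then exposed 48 h at 37 C to compounds. Viability by ATPlite luminescence after 15 min at room temperature.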

The test system of another test is OV90. Described as above. The conditions noted are these: Gynecologic cancer cell panel viability, ATPlite luminescence, 48 h; series mostly up to 57.5 µM. The essentials: as §1
Another test deals with PA-1. The description is as above. The conditions noted are these: Gynecologic cancer cell panel viability, ATPlite luminescence, 48 h; series mostly up to 57.5 µM. An outline of the steps:
as §1

For another test, the system named is SKOV3. Described as above. The settings on record: Gynecologic cancer cell panel viability, ATPlite luminescence, 48 h; series mostly up to 57.5 µM. An outline of the steps:
as §1

The next test concerns Tov-21-G. The test is described as above. The settings on record: Gynecologic cancer cell panel viability, ATPlite luminescence, 48 h; series mostly up to 57.5 µM. An outline of the steps: as §1
On the technique in general: In ATP-based viability assays light output follows the ATP content of the culture.

A further test relates to Tov112D. Described as above. The settings on record: Gynecologic cancer cell panel viability, ATPlite luminescence, 48 h; series mostly up to 57.5 µM. The essentials:
as §1

The nature of test [1]: Drug repurposing screens with cells derived from glioblastoma tumor samples (AID 1345199). Note: nearly all actives have a fitted effect of over 40% in size. Note: potency is the fitted concentration of half-maximal effect. The conditions noted are these: GBM patient neurospheres viability, ATP luminescence, 48 h. An outline of the steps:
(§2)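 Four patient lines of CD133+ GBM neurospheres were screened at several concentrations; hits were retested in those lines plus three slower-growing GBM lines, using 48-hour treatment and ATP-based viability.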

A further test concerns astro. The description is as above. The conditions noted are these: viability, ATP luminescence, 48 h; series mostly up to 45.9 µM. An outline of the steps:
as §2

[2] abbreviates: at 20 µM (top of the series), tumour line C.
The mark [3] stands for this setting: at 21.2 µM (top of the series), tumour line B.
Where [4] appears, read: at 21.2 µM (top of the series), tumour line D.
Setting [5] is: at 46.1 µM (top of the series), tumour line C.
The mark [6] stands for this setting: at 45.9 µM (top of the series), tumour line B.
[7] abbreviates: at 45.9 µM (top of the series), tumour line D.
Where [8] appears, read: at 46 µM (top of the series), tumour line A.

Several values for one entry are separate records, joined by “and”; a condition that tells them apart may be missing. Equal entries are not always repeated. Records with an inconclusive call do not appear. The source holds several records for some structures; these can differ, active in one and inactive in another. Values without a mark were called inactive. Activity calls are given as the source filed them. Calls come from the whole dose curve; as a rule, active = well fitted curve in the direction sought with a large enough effect; inconclusive = small, poorly fitted or top-dose-only effect, or another doubt; inactive = no such curve, though single readings can be large; an effect the other way counts as inactive or inconclusive.
% is set by controls: 0 for no effect and ±100 for the full control effect.

As to `O=C(OCCOCCO)c1ccccc1Nc1cccc(C(F)(F)F)c1`, the Potency result in the test on JEG-3, in the test with OV90, in the test on PA-1, in the test with SKOV3, in the test on Tov-21-G and with Tov112D was “inactive” in each case. Also, the activity, negative = cell killing in test [1] (setting [2]) was -19.4%; in test [1] (setting [3]), 0.602%; in test [1] (setting [4]), -4.96%.
Regarding `CC[C@@H](CO)NCCN[C@@H](CC)CO`, the Potency entry with JEG-3, in the test with OV90, in the test on PA-1, in the test with SKOV3, in the test with Tov-21-G and in the test with Tov112D was “inactive” in each case. For the same compound, the Potency result with astro was “inactive”. In addition, the activity, negative = cell killing is 12.9% in test [1] (setting [2]); 2% in test [1] (setting [3]); -7.59% in test [1] (setting [4]); -22% in test [1] (at 21.3 µM (top of the series), tumour line A).
As to `CC1=C(C(=O)OC(C)C)C(c2cccc([N+](=O)[O-])c2)C(C(=O)OC2CN(C(c3ccccc3)c3ccccc3)C2)=C(N)N1` (centres undefined), the Potency entry in the test with JEG-3, in the test on OV90, in the test on PA-1, with SKOV3, with Tov-21-G and in the test with Tov112D was “inactive” throughout.
Consider `Cc1cc2c(cc1CC(=O)c1sccc1S(=O)(=O)Nc1onc(C)c1Cl)OCO2`, for which the Potency entry in the test with JEG-3, with OV90, in the test with PA-1, in the test with SKOV3, with Tov-21-G and in the test on Tov112D was “inactive” in each case.
In the case of `COC(=O)C1=C(C)NC(C)=C(C(=O)O[C@@H]2CCCN(Cc3ccccc3)C2)[C@@H]1c1cccc([N+](=O)[O-])c1`, the Potency entry with JEG-3, in the test on OV90, in the test on PA-1, in the test with SKOV3, with Tov-21-G and with Tov112D was “inactive” in each case.
On to `NC(=O)C(=O)N/N=C/c1ccc([N+](=O)[O-])o1`, for which the Potency result in the test with JEG-3, in the test with OV90, in the test on PA-1, in the test with SKOV3, in the test with Tov-21-G and with Tov112D was “inactive” in each case. In test [1] (setting [5]), the activity, negative = cell killing was 10.3%. Moreover, the Potency in test [1] (tumour line A) was 35.5 µM (active).
On to `O=C1OC2(c3ccc(O)cc3Oc3cc(O)ccc32)c2ccccc21`, for which the Potency entry in the test with JEG-3, with OV90, in the test on PA-1, in the test on SKOV3, in the test with Tov-21-G and in the test on Tov112D was “inactive” throughout. Further, the Potency result in the test with astro is “inactive”. Further, the activity, negative = cell killing was -8.7% and -8.22% in test [1] (setting [6]); -3.66% and -8.86% in test [1] (setting [7]); -6.74% in test [1] (setting [8]); 11.7% and -10.7% in test [1] (setting [5]).
Take `NC[C@H]1O[C@H](O[C@H]2[C@H](O)[C@@H](O[C@H]3O[C@H](CO)[C@@H](O)[C@H](N)[C@H]3O)[C@H](N)C[C@@H]2N)[C@H](N)[C@@H](O)[C@@H]1O`: the Potency result in the test with JEG-3, with OV90, with PA-1, in the test with SKOV3, with Tov-21-G and in the test with Tov112D was “inactive” in each case. For the same compound, the Potency result with astro was “inactive”. The activity, negative = cell killing in test [1] (setting [6]) was -3.08% and -15.5%; in test [1] (setting [7]), -22.4% and -15.3%; in test [1] (setting [8]), -11.7%; in test [1] (setting [5]), -0.491% and -12.3%.
Turning to `Nc1ccc(/C=C/c2ccc(N)cc2S(=O)(=O)O)c(S(=O)(=O)O)c1`, the activity change, negative = cytotoxicity in the test on JEG-3 was -1.28% [at 0.462 µM]; with OV90, 2.33% [at 0.462 µM]; with PA-1, 4.94% [at 0.462 µM]; in the test on SKOV3, -10.7% [at 0.462 µM]; in the test with Tov-21-G, 0.128% [at 0.462 µM]; in the test with Tov112D, 3.4% [at 0.462 µM]. The activity, negative = cell killing in test [1] (setting [6]) was -7.96%; in test [1] (setting [7]), -14.3%; in test [1] (setting [8]) it was -15.5%; in test [1] (setting [5]), -2.52%. For the same compound, the Potency entry with astro is “inactive”.
For the compound `CCOC(=O)/C=C(C)/C=C/C=C(C)/C=C/c1c(C)cc(OC)c(C)c1C`, the Potency entry in the test on JEG-3, with OV90, in the test with PA-1, with SKOV3, in the test with Tov-21-G and in the test on Tov112D was “inactive” throughout.
Consider `CNC(=O)CN(CCN(CCN(CC(=O)[O-])CC(=O)NC)CC(=O)[O-])CC(=O)[O-].O.[Gd+3]`, for which the Potency result in the test with JEG-3, in the test with OV90, in the test with PA-1, with SKOV3, with Tov-21-G and in the test on Tov112D was “inactive” in each case. Further, the Potency entry in the test on astro was “inactive”. The activity, negative = cell killing is 8.28% and -4.12% in test [1] (setting [6]); 7.83% and 10.5% in test [1] (setting [7]); -5.02% in test [1] (setting [8]); -11.8% and -0.805% in test [1] (setting [5]). For the same compound, the Potency in test [1] (tumour line A) is 35.5 µM (active).
As for `N[C@H](Cc1c[nH]c2ccccc12)C(=O)O`, the Potency entry in the test with JEG-3, in the test on OV90, with PA-1, in the test on SKOV3, in the test on Tov-21-G and with Tov112D was “inactive” in each case. The activity, negative = cell killing is 21.7% in test [1] (setting [8]) and 0.799% in test [1] (setting [5]). The Potency in test [1] (tumour line B) was 35.5 µM (active).
Take `CCCCCCCCCCCCCCNCCO`: the Potency result with JEG-3, with OV90, in the test with PA-1, with SKOV3, with Tov-21-G and with Tov112D was “inactive” throughout.
For the compound `O=C(Nc1ccc(Cl)c(Cl)c1)C1CC1`, the Potency result in the test with JEG-3, in the test with OV90, in the test on PA-1, with SKOV3, in the test with Tov-21-G and in the test on Tov112D was “inactive” each time. Besides, the activity, negative = cell killing in test [1] (setting [6]) was -26.9%. The Potency in test [1] (tumour line A) was 28.2 µM (active); in test [1] (tumour line C), 23.1 µM (active); in test [1] (tumour line D) it was 20 µM (active).
Turning to `Oc1cc(O)c2c(c1)O[C@H](c1ccc(O)c(O)c1)[C@H](O)C2`, the Potency entry with JEG-3, with OV90, with PA-1, in the test with SKOV3, in the test with Tov-21-G and in the test with Tov112D was “inactive” in each case. The Potency entry in the test with astro is “inactive”. Also, the activity, negative = cell killing in test [1] (setting [6]) was -5.02%; in test [1] (setting [7]), -9.16%; in test [1] (setting [8]), -28.5%; in test [1] (setting [5]), -2.43%.
For `CCCCS(=O)(=O)N[C@@H](Cc1ccc(OCCCCC2CCNCC2)cc1)C(=O)O`, the Potency entry with JEG-3, in the test on OV90, with PA-1, in the test on SKOV3, in the test on Tov-21-G and with Tov112D was “inactive” in each case. Further, the Potency result in the test on astro was “inactive”. The activity, negative = cell killing in test [1] (setting [6]) was -17.7%; in test [1] (setting [7]), -22%; in test [1] (setting [5]) it was -12.3%. Besides, in test [1] (tumour line A), the Potency was 11.2 µM (active).

Source of the values: PubChem BioAssay (NCATS).
